Screening results deposited in PubChem BioAssay by National Center for Advancing Translational Sciences (NCATS).
HT1080-NT tox: kills 2HG-producing HT-1080-NT fibrosarcoma cells; hit rate 1.6% among 360,000; Potency, µM (top dose mostly 46.1 µM), for the others: at the highest dose activity, negative = less viability, most hits filed as cytotoxic; HT-1080-NT fibrosarcoma viability, CellTiter-Glo ATP luminescence, 48 h;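 note: NT is the 2HG producing partner of a matched IDH1 knockdown line; potency is the fitted concentration of half-maximal effect; 0% = DMSO-treated cells and -100% = media-only wells without cells; nearly all actives have a fitted effect of over 55% in size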
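Compounds were tested in concentration-response format on HT-1080-NT cells for 48 hours at 37 degrees C. Cell viability came from CellTiter-Glo luminescence; curves were classified by r2, response magnitude and activity.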
HT1080 IDH1KD tx: kills HT-1080 cells with IDH1 knockdown; hit rate 2% among 360,000; HT-1080 IDH1 knockdown viability, ATP luminescence, 48 h; Potency, µM (titrated, usually from 46.1 µM), for inactives: at the top dose activity, negative = toxicity, most hits filed as cytotoxic; AID 686971;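 note: potency is the fitted concentration of half-maximal effect; 0% = DMSO wells and -100% = cell-free medium wells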
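In this qHTS, HT-1080 cells depleted of IDH1 are exposed for 48 h at 37 °C to compound titrations. Toxicity is scored from CellTiter-Glo luminescence, with DMSO as full viability and medium alone as none.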
DT40 TDP1 no CPT: qHTS for Inhibitors of human tyrosyl-DNA phosphodiesterase 1 (TDP1): qHTS in cells in absence of CPT | DT40 Tdp1-/- hTDP1 cells, no CPT, ATP luminescence, 48 h | Potency, µM (top dose mostly 46.2 µM), for the others: top-dose activity change, negative = growth inhibition, usual class: inhibitors | hit rate 15% among 420,000; note: potency is the fitted concentration of half-maximal effect; nearly all actives have a fitted effect of over 55% in size
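Chicken DT40 Tdp1-/- cells complemented with human TDP1, screened without camptothecin (DMSO vehicle only), 400 cells/well. Compounds pin-transferred, cells incubated at 37 °C for at least 48 hr. Growth read as ATP-dependent luminescence (CellTiter-Glo, 30 min at RT).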
IL-1B inflam inh: inflammasome signaling inhibition, IL-1 beta readout; THP-1 LPS/ATP IL-1B secretion, AlphaLISA, 16 h; stronger effect = lower value; activity change, % at 57.5 µM; hit rate 4.7% among 360,000; AID 743279; in the data active = activity change below about -50%; inconclusive = mostly about -30% to -49%
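THP-1 cells pretreated 1 hr with compounds (up to 57.5 uM final), then stimulated with LPS (250 ng/mL final) plus ATP (1.25 mM final); secreted IL-1B measured by AlphaLISA after 16 hr, decreased signal indicating inhibition.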
DT40 TDP1 CPT: growth inhibition of DT40 Tdp1-/-;hTDP1 cells with camptothecin (screen for TDP1 inhibitors); chicken DT40 Tdp1-/-;hTDP1 cells + 20 nM CPT, ATP luminescence, 48 h; AID 686979; Potency, µM (doses to about 46.2 µM), for the others: at the highest dose activity change, negative = growth inhibition, most hits filed as inhibitors; hit rate 12% among 420,000; note: potency is the fitted concentration of half-maximal effect; nearly all actives have a fitted effect of over 55% in size
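Cell growth measured by CellTiter-Glo luminescence after a minimum 48 h, 37 C compound exposure with 20 nM CPT in Tdp1-knockout DT40 cells stably expressing hTDP1, seeded 400/well; qHTS titration format.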
The depositor's hits bear a star; ? = inconclusive; / = not tested or not shown; [ ] = remark or other dose. A selection: hits, their analogues and other compounds. The true share with any hit is near 19%. Unless noted, calls come from the whole dose curve; as a rule, active = well fitted curve in the direction sought with a large enough effect; inconclusive = small, poorly fitted or top-dose-only effect, or another doubt; inactive = no such curve, though single readings can be large; an effect the other way counts as inactive or inconclusive. Unless noted, % is set by controls: 0 for no effect and ±100 for the full control effect.

SMILES | HT1080-NT tox | HT1080 IDH1KD tx | DT40 TDP1 no CPT | IL-1B inflam inh | DT40 TDP1 CPT
COc1ccccc1NS(=O)(=O)c1ccc2oc(N)nc2c1 | 7.3% | -16.6% | -6.3% | 8.8 | -3.9%
O=C(Cc1csc2ccccc12)NCc1ccc(F)cc1 | / | / | -18.4% | / | 10.2%
Cc1ccc(S(=O)(=O)Cn2nnnc2C(CC(C)C)N2CCN(C3CCCC3)CC2)cc1 (centres undefined) | -29.2% | -0.5% | ? | ? | -15.6%
COc1cccc(CC(=O)OCC(=O)NC(=O)c2ccc(OC(F)F)cc2)c1 | 7.2% | 12.9% | -15.6% | 2.5 | 0.9%
Cc1ccc(N2CCN(C(=O)c3c(C)oc4ncn(CC(C)C)c(=O)c34)CC2)c(C)c1 | / | / | 7.31µM* | / | 29.1µM*
COc1ccc(Br)cc1CNC(=O)c1ccc2nc(C(C)C)oc2c1 | / | / | -22.4% | / | 0.3%
O=C(NCCCN1CCN(c2ccc(F)cc2)CC1)c1ccc2nc(Cc3ccccc3)oc2c1 | / | / | 20.6µM* | / | 13µM*
Cc1ccc([C@H]2C[C@@H](n3cc(C4CC4)nn3)[C@H](O)CN2CC2CCCCC2)cc1 | -3.9% | -5.1% | ? | -11.4 | ?
COc1ccccc1N1CCN(C(=O)CSc2nc3ccccc3nc2N2CCCCC2)CC1 | 0.8% | -10.7% | ? | -9.6 | ?
CCCN1CNc2c(c(=O)[nH]c(=S)n2CCC)C1 | 14.7% | 24.0% | 1.8% | / | 14.2%
Cc1ccc(C(=O)Nc2cccc(C(F)(F)F)c2)cc1Nc1ccccn1 | 4.0% | -1.4% | 16.4µM* | 27.0 | 20.6µM*
COc1cc(CCC(=O)Nc2ccc(C)c(S(=O)(=O)N3CCCCCC3)c2)cc(OC)c1OC | -3.9% | ? | 7.31µM* | 3.4 | 10.3µM*
CC(/C=N/n1c(-c2ccc(Cl)cc2)n[nH]c1=S)=C\c1ccco1 | -0.8% | 13.3% | ? | 3.4 | ?
C=C1CC[C@H](O)CC1=C/C=C1\CCC[C@]2(C)[C@@H]([C@H](C)CC[C@@H](O)C(C)(C)O)CC[C@@H]12 | / | / | 23.7µM* | / | ?
COCCNCc1ccc(C(C)C)cc1 | -1.2% | -0.5% | -17.9% | 10.0 | -21.7%
CCCCCCCOc1ccc(OC(=O)c2cccnc2)cc1 | 1.1% | 6.4% | 8.2µM* | 9.2 | 5.17µM*
N#CCCN(Cc1ccccc1)C(CCc1ccccc1)C(=O)NC1CCCCC1 (centres undefined) | ? | ? | ? | -7.8 | ?
COc1ccc(COC(=O)C2=C(C)NC(=O)NC2c2ccccc2OC(C)C)cc1 (centres undefined) | -21.1% | -20.0% | 18.4µM* | -9.8 | -28.7%
COc1ccc(CN(CC2CCCO2)C(=O)c2cc3sccc3n2C)c(OC)c1 (centres undefined) | -25.9% | -25.4% | ? | -103.8* | -8.5%
COc1ccccc1OCc1nnc(SCC(=O)Nc2ccc(N3CCOCC3)cc2)n1C | 7.9% | 9.9% | -11.6% | 3.0 | 7.6%
COc1ccc(Cl)cc1-n1c(=S)sc2c(=O)[nH]c(SCC(=O)NCC3CCCO3)nc21 (centres undefined) | 6.7% | 11.4% | -9.4% | -10.3 | -17.3%
COc1ccc(-c2cc(C(=O)OCC(=O)NC3CC3)c3ccccc3n2)cc1 | 2.3% | -2.0% | ? | 26.2 | ?
CCOc1ccc(NC(=O)c2cn(-c3ccc(OCC)cc3)c(=O)c3cc(OC)c(OC)cc23)cc1 | 9.1% | 8.2% | -3.0% | -27.9 | -9.1%
O=[N+]([O-])c1ccc(C2Nc3cccc4cccc(c34)N2)cc1 | 1.9% | 2.9% | -23.0% | -0.7 | -16.5%
COc1ccc(C(=O)N/N=C/c2ccccc2C(=O)O)cc1OC | 12.3% | 14.0% | -20.3% | 0.0 | -5.1%
SMILES | HT1080-NT tox | HT1080 IDH1KD tx | DT40 TDP1 no CPT | IL-1B inflam inh | DT40 TDP1 CPT
COc1cccc(CN2C(=NC(=O)C3CC3)SC3CS(=O)(=O)CC32)c1 (centres undefined) | 0.1% | -12.5% | 15.1% | 0.0 | 1.3%
O=C(CC1C(=O)NCCN1Cc1ccc(-c2ccccc2)cc1)NCCCn1ccnc1 (centres undefined) | 4.5% | -0.3% | 21.6% | -3.5 | 6.9%
CNC(=S)N1CCC(c2nc3ccccc3s2)CC1 | 2.3% | 2.5% | ? | -2.7 | ?
COc1ccc(Cn2c(C(C)C)nc3sc4ccccc4c(=O)c3c2=O)cc1 | 3.2% | 3.6% | 11.6µM* | ? | ?
CCS(=O)(=O)N1N=C(c2ccccc2)CC1c1ccc2nccnc2c1 (centres undefined) | 8.6% | 1.1% | 10.3µM* | -2.9 | ?
COCCn1c(N)c(Sc2ccccc2[N+](=O)[O-])c(=O)[nH]c1=O | 0.1% | 1.2% | 18.5% | 0.0 | -22.5%
Cc1ccc(S(=O)(=O)N2CCCCC2)cc1NC(=O)C1CCC1 | -0.9% | 8.1% | -3.9% | 0.0 | -1.2%
C=CCNC(=S)Nc1ccc(C)c(S(=O)(=O)N2CCCCC2)c1 | 0.0% | 0.9% | -10.0% | -0.4 | -23.9%
CSc1nc2sc3c(c2c(=O)n1-c1ccccc1)CCC(C(C)(C)C)C3 (centres undefined) | / | / | 0.92µM* | / | ?
NS(=O)(=O)c1ccc(NC(=S)Nc2ccc(C(=O)N3CCCCC3)cc2)cc1 | 2.5% | 7.8% | -29.4% | 25.5 | -6.0%
COc1ccccc1CNc1cc(-c2ccoc2)ncn1 | / | / | -19.3% | / | 3.6%
COc1ccc(NC(=O)CN(C)C(=O)CCNC(=O)c2ccccc2OC)cc1 | 3.0% | -3.8% | -5.6% | -2.1 | 7.3%
COc1c2c(cc3oc(=O)c4c5ccc(O)cc5oc4c13)OC(C)(C)CC2 | -0.2% | -3.5% | 16.4µM* | -14.7 | 16.4µM*
CCc1cccc(Nc2c3c(nc4ncnn24)CCC3)c1 | 11.3% | -0.6% | 20.6µM* | 85.6 | ?
Cc1ccccc1NC(=O)NCc1ccc2c(c1)OCO2 | -0.7% | -1.7% | 5.1% | 0.0 | -8.6%
CCOC(=O)c1c(S(=O)(=O)N2CCCC(C(=O)Nc3ccc(OCC)cc3)C2)c(C)n(C)c1C (centres undefined) | / | / | ? | / | -26.2%
COc1cc2nc(CCNCc3ccccc3)nc(NC3CCN(C)CC3)c2cc1OC | ? | ? | 5.01µM* | / | 5.62µM*
COc1ccc(C(C(=O)NC2CCCCC2)N(C(=O)CCl)c2ccc(Cl)cc2)cc1 (centres undefined) | 2.31µM* | 1.46µM* | -104.5% | -96.2* | 1.03µM*
Cn1c(=O)c2c(nc(Sc3ncccn3)n2Cc2ccc(Cl)cc2)n(C)c1=O | -3.4% | -11.7% | ? | 14.7 | 11.6µM*
CCOc1ccc2c(c1)-c1c(ssc1=S)C(C)(C)N2C(=O)c1ccco1 | 4.61µM* | 5.17µM* | 2.91µM* | -11.7 | 5.17µM*
O=C(CCl)N1CCN(S(=O)(=O)Cc2ccccc2)CC1 | ? | ? | 4.61µM* | -99.6* | 18.4µM*
Cc1onc(-c2c(F)cccc2Cl)c1C(=O)O/N=C(\N)c1ccc([N+](=O)[O-])o1 | -18.1% | 11.6µM* | -22.6% | / | -12.5%
FC(F)(F)c1ccc(C2Nc3cccc4cccc(c34)N2)cc1 | 1.8% | 2.0% | ? | -9.6 | ?
CCN(CC)S(=O)(=O)c1ccc(C)c(NC(=S)NNC(=O)C2CC2)c1 | 9.8% | 12.0% | 9.6% | 19.6 | 17.1%
CC(C)c1ccc(S(=O)(=O)Nc2ccc3c(c2)OCO3)cc1 | -0.1% | -15.6% | ? | -1.8 | ?
